KB-3-1 tox = qHTS assay for MDR1-selective chemotherapeutics: Primary screen using the parental adenocarcinoma cell KB-3-1 | KB-3-1 viability, CellTiter-Glo ATP luminescence, 72 h | Potency, µM (highest dose often 46.1 µM), most hits filed as cytotoxic | hit rate 1.4% among 400,000 | AID 1347075, 2019; also: nearly all actives have a fitted effect of over 60% in size
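Cytotoxicity measured as CellTiter-Glo luminescence after 72 h at 37 C. Compound titrations were pinned onto drug-naive KB-3-1 parental adenocarcinoma cells grown in DMEM with 10% FBS, and normalized data fitted to concentration-response curves.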
TDP1 cell noCPT = qHTS for Inhibitors of human tyrosyl-DNA phosphodiesterase 1 (TDP1): qHTS in cells in absence of CPT | DT40 Tdp1-/- hTDP1 cells, no CPT, ATP luminescence, 48 h | Potency, µM (series often up to 46.2 µM), inactives show at the highest dose activity change, negative = growth inhibition, usual class: inhibitors | hit rate 15% among 420,000; also: nearly all actives have a fitted effect of over 55% in size
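Chicken DT40 Tdp1-/- cells complemented with human TDP1, screened without camptothecin (DMSO vehicle only), 400 cells/well. Compounds pin-transferred, cells incubated at 37 °C for at least 48 hr. Growth read as ATP-dependent luminescence (CellTiter-Glo, 30 min at RT).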
TDP1 cell CPT = qHTS for Inhibitors of human tyrosyl-DNA phosphodiesterase 1 (TDP1): qHTS in cells in presence of CPT; hit rate 12% among 420,000; Potency, µM (highest dose often 46.2 µM), without a hit: at the highest dose activity change, negative = growth inhibition, hits mostly inhibitors; chicken DT40 Tdp1-/-;hTDP1 cells + 20 nM CPT, ATP luminescence, 48 h; also: nearly all actives have a fitted effect of over 55% in size
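Cell growth measured by CellTiter-Glo luminescence after a minimum 48 h, 37 C compound exposure with 20 nM CPT in Tdp1-knockout DT40 cells stably expressing hTDP1, seeded 400/well; qHTS titration format.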
HT1080NT lethal = qHTS for induction of synthetic lethality in tumor cells producing 2HG: qHTS for the HT-1080-NT fibrosarcoma cell line; HT-1080-NT fibrosarcoma viability, CellTiter-Glo ATP luminescence, 48 h; Potency, µM (series often up to 46.1 µM), inactives show at the top dose activity, negative = less viability, hits mostly cytotoxic; hit rate 1.6% among 360,000;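 also: NT is the 2HG producing partner of a matched IDH1 knockdown line; 0% = DMSO-treated cells and -100% = media-only wells without cells; nearly all actives have a fitted effect of over 55% in size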
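Fibrosarcoma NT cells, 750 per well in 5% FBS RPMI, were exposed to compound for 48 hours. Viability: CellTiter-Glo luminescence.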
KB-V1 cytotox = qHTS assay for MDR1-selective chemotherapeutics: Primary screen using the drug-selected MDR subline cells KB-V1; KB-V1 MDR cells viability, CellTiter-Glo, 72 h; hit rate 3.4% among 400,000; Potency, µM (series often up to 46.1 µM), usual class: cytotoxic; AID 1347076, 2019; also: nearly all actives have a fitted effect of over 60% in size
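Luminescent ATP read-out (CellTiter-Glo, 10 min) measures survival of drug-selected KB-V1 MDR cells after 72 h, 37 degrees C compound exposure. Medium: phenol-red-free DMEM, 10% FBS. Values from fitted concentration-response curves.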
HT1080 IDH1KD tx = qHTS for induction of synthetic lethality in tumor cells producing 2HG: qHTS for the HT-1080-IDH1KD cell line; HT-1080 IDH1 knockdown viability, ATP luminescence, 48 h; hit rate 2% among 360,000; Potency, µM (titrated, usually from 46.1 µM), without a hit: top-dose activity, negative = toxicity, most hits filed as cytotoxic;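 also: 0% = DMSO wells and -100% = cell-free medium wells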
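In this qHTS, HT-1080 cells depleted of IDH1 are exposed for 48 h at 37 °C to compound titrations. Toxicity is scored from CellTiter-Glo luminescence, with DMSO as full viability and medium alone as none.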
Active calls of the source: *; i = inactive; ? = inconclusive; / = not tested or not shown. Hits are enriched below; roughly 19% of the tested compounds scored in any of these assays. Calls follow the shape of the dose curve; as a rule, active = well fitted curve in the direction sought with a large enough effect; inconclusive = small, poorly fitted or top-dose-only effect, or another doubt; inactive = no such curve, though single readings can be large; an effect the other way counts as inactive or inconclusive. Unless noted, % is scaled to controls: 0 for no effect and ±100 for the full control effect; potency is read from the fitted curve at half-maximal effect.

SMILES	KB-3-1 tox	TDP1 cell noCPT	TDP1 cell CPT	HT1080NT lethal	KB-V1 cytotox	HT1080 IDH1KD tx
Cc1sc2nc(SCC(=O)N3CCCC3)[nH]c(=O)c2c1C	i	?	26µM*	2%	i	-5%
CN(C)S(=O)(=O)c1cccc(NC(=O)CO/N=C(\N)c2ccccc2)c1	i	?	-22%	0%	?	-1%
Cc1ccc2nc(N)nnc2c1	i	0.52µM*	?	2%	?	3%
Cn1c(=O)c2cc(NC(=S)NCc3ccccc3F)ccc2n1Cc1ccccc1	i	15µM*	16µM*	-1%	i	-2%
COc1cc(-c2ccc3c(=O)c4ccccc4n(C)c3c2)cc(OC)c1OC	?	12µM*	16µM*	?	?	?
Cc1cc(C)cc(N(CC(=O)NCCSc2ccccn2)S(=O)(=O)c2ccccc2)c1	?	26µM*	?	-10%	?	1%
CCN(c1ccccc1)S(=O)(=O)c1ccc(NC(=S)NC(=O)c2cccs2)cc1	i	23µM*	?	-10%	i	-26%
COc1cccc(C(C(=O)NC2CCCC2)N2CCN(c3ncccc3C#N)CC2)c1OC (configuration not stated)	i	16µM*	?	7%	?	-1%
COc1cc(Cl)c(C)cc1NC(=O)c1nn(-c2ccc(C)cc2)c(=O)n(C)c1=O	i	-5%	-18%	/	i	/
COc1cccc(-c2ccc3ncnc(NCCNC(C)=O)c3c2)c1	/	?	15µM*	/	/	/
Cc1cccc(OCc2nnc(SCC(=O)N3CCCCC3)o2)c1	i	-21%	5%	0%	i	1%
COC(=O)c1c(C)oc2c1cc(NS(=O)(=O)c1c(C)cc(C)cc1C)c1ccccc12	?	21µM*	12µM*	/	i	/
Cc1nc2ccccn2c1C(=O)NNC(=S)Nc1ccc(Cl)cc1	i	18µM*	?	-6%	?	-25%
O=C1/C(=C\c2ccccc2)CCC/C1=C/c1ccccc1	?	18µM*	21µM*	?	?	?
Cc1[nH]c2ccccc2c1C(=O)COC(=O)c1cccc(S(=O)(=O)N2CCCCC2)c1	i	?	18µM*	-2%	?	3%
CC(=Nc1ccccc1)C1=C(O)C(Cc2ccccc2)NC1=O (configuration not stated)	0.0065µM*	0.0058µM*	0.012µM*	0.58µM*	i	?
COC(=O)c1ccccc1NC(=O)Nc1ccc(C(=O)N2CCCC2)cc1	i	-19%	-3%	2%	i	4%
O=C(c1ccc(S(=O)(=O)Cc2ccccc2F)c([N+](=O)[O-])c1)N1CCCCCC1	i	23µM*	?	-21%	?	?
O=c1c2ccc(Cl)cc2nc(-c2cccc(C(F)(F)F)c2)n1O	?	3.7µM*	4.1µM*	?	?	?
Cc1ccc(C)c(OC(=O)CSc2nnc(-c3ccc4c(c3)OCO4)o2)c1	i	-9%	5%	/	i	/
O=C(CSc1nc(C2CC2)nc2ccccc12)Nc1ccccc1Cl	i	-25%	-23%	14%	i	2%
CCOC(=O)N1CCC(NC(=O)c2ccc(CS(=O)c3cccc(C)c3)o2)CC1 (configuration not stated)	i	-5%	-13%	0%	i	5%
COC(=O)CC[C@H](N)C(=O)O	/	-28%	-3%	/	/	/
CC(C)(C)c1ccc(NC(=O)c2ccc(=O)[nH]n2)cc1	i	-33%	?	14%	i	6%
CSc1ccccc1NC(=O)CSCc1ccc(Br)cc1	i	-2%	3%	8%	21µM*	16%
SMILES	KB-3-1 tox	TDP1 cell noCPT	TDP1 cell CPT	HT1080NT lethal	KB-V1 cytotox	HT1080 IDH1KD tx
Cc1ccccc1NC(=S)NC(C)CCc1ccccc1 (configuration not stated)	i	21µM*	?	-1%	i	8%
COc1cccc(-c2ncc3ccccn23)c1	i	?	-4%	-14%	i	-5%
CCCC(=O)O/N=C(\c1ccccc1)c1ccncc1	i	-6%	-5%	8%	i	8%
O=S(=O)(Nc1ccc(Cl)cc1NS(=O)(=O)c1ccccc1)c1ccccc1	i	?	?	?	i	?
CC(C)CC(=O)NC(=S)NNC(=O)c1ccc([N+](=O)[O-])cc1	?	15µM*	18µM*	-19%	i	-23%
CC(=O)Nc1cccc(-c2nnc(SCc3ccccc3C#N)n2C)c1	i	-2%	-28%	4%	i	-2%
CCCCOc1ccc(-c2nc(=S)[nH][nH]2)cc1	i	0%	3%	1%	i	6%
Cc1c(N)nc(C(CC(N)=O)NCC(N)C(N)=O)nc1C(=O)NC(C(=O)NC(C)C(O)C(C)C(=O)NC(C(=O)NCCc1nc(-c2nc(C(=O)NCCCN[C@@H](C)c3ccccc3)cs2)cs1)C(C)O)C(O[C@@H]1O[C@@H](CO)[C@@H](O)[C@H](O)[C@@H]1O[C@H]1O[C@H](CO)[C@@H](O)[C@H](OC(N)=O)[C@@H]1O)c1cnc[nH]1 (some centres not stated)	/	1.7µM*	1.2µM*	/	/	/
CCOc1ccc(S(=O)(=O)Nc2ccc(-c3ccc(N4CCCC4)nn3)cc2)cc1	?	-13%	2%	/	i	/
CN(C)C(=O)CSc1n[nH]c(=O)n1CCc1ccccc1	i	6%	-1%	4%	i	7%
COc1cc([N+](=O)[O-])ccc1NC(=O)COC(=O)CCS(=O)(=O)c1ccc(C)cc1	i	?	-7%	0%	?	9%
O=C1c2ccccc2NC(c2ccc(Cl)cc2Cl)N1O (configuration not stated)	?	16µM*	?	?	?	?
C=CCn1c(COc2ccccc2F)nnc1SCCN1C(=O)c2ccccc2C1=O	i	?	-4%	0%	i	-3%
O=C(C1CCCCN1S(=O)(=O)c1ccccc1)N1CCCCC1 (configuration not stated)	i	16µM*	?	-5%	?	-1%
Cc1nnsc1S(=O)c1ccc(Br)cc1 (configuration not stated)	i	?	18µM*	-3%	i	-1%
